Measured values from PubChem BioAssay AID2796 (The Scripps Research Institute Molecular Screening Center, 2010).
About 8,000 (2.5%) of roughly 320,000 compounds were called active. For the sample, actives were picked, then their nearest neighbours and some compounds at random. Values without a mark were called inactive. Rule as the data show it: active = activation above about 47%; inactive = the rest.

Target: Aryl hydrocarbon receptor (Homo sapiens) (UniProt P35869)
Experiment: AHR activators, primary screen, cell-based, luminescence, luciferase reporter, human (AID 2796);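 also: 0% = vehicle wells and 100% = reference agonist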
Details: AHR-responsive luciferase reporter cells, at 5 µM, stronger effect = higher value

Chain of Aryl hydrocarbon receptor (Homo sapiens) (P35869 whole entry, looked up): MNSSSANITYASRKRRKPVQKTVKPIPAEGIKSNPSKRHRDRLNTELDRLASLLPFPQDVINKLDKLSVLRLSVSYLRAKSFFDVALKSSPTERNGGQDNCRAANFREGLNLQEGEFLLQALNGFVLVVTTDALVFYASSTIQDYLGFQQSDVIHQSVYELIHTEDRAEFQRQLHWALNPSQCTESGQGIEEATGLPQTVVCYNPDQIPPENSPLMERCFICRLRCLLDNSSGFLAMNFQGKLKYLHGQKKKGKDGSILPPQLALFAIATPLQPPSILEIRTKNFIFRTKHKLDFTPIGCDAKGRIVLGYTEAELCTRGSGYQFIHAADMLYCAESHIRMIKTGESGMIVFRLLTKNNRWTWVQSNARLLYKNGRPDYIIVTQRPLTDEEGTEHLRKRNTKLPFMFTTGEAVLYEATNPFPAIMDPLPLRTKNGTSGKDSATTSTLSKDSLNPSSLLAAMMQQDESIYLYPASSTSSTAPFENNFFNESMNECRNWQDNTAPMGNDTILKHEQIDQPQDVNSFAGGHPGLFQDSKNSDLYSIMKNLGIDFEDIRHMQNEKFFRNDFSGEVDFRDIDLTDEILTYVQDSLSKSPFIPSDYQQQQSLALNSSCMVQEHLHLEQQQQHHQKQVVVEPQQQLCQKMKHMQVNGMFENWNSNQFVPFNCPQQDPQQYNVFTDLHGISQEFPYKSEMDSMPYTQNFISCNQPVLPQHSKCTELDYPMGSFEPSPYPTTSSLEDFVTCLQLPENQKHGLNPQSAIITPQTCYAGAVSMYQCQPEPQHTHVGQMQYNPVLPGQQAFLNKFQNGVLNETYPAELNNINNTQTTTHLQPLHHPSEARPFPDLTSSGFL

Row | SMILES | activation
1 | Cc1noc(C)c1NC(=O)Nc1ccc2c(c1)C(=O)N([C@H](C)CO)C[C@H](C)[C@@H](CN(C)C(=O)Nc1ccc(C(F)(F)F)cc1)O2 | 3.05%
2 | COc1ccc(CN2CCC(n3nccc3NC(=O)CCCc3ccccc3)CC2)cc1C | -8.72%
3 | COc1ccc(C(=O)N/N=C(\C)CC(=O)Nc2ccc(Cl)cn2)cc1 | 13.8%
4 | CCCCn1c(N)c(N(CCOC)C(=O)CSCC(=O)Nc2cccc(C)c2)c(=O)[nH]c1=O | 1.66%
5 | Cc1ccc(Nc2nc(CSc3nnnn3-c3ccccc3)cc(=O)[nH]2)cc1 | 73.4% (active)
6 | O=c1oc2c(Cl)cc(Cl)cc2cc1-c1nnc(Nc2ccccc2F)s1 | 10.5%
7 | CCCc1cc(=O)oc2c(C)c(OCC(=O)N3CCC(C(=O)O)CC3)ccc12 | 0.65%
8 | CC(C)C(=O)Nc1c(C(=O)c2ccc(F)cc2)oc2ccccc12 | 132% (active)
9 | Cc1cccc(C(C)C)c1NC(=O)COC(=O)C1CC(=O)N(Cc2ccccc2)C1 (stereo unspecified) | 3.03%
10 | COC(=O)c1c(NC(=O)CN2C(=O)NC(CCc3ccccc3)C2=O)sc2c1CCCCC2 (stereo unspecified) | 6.43%
11 | O=C(NC1CC1)C1=C[C@H](c2c[nH]c3ccccc23)C[C@H](OCc2ccc(CO)cc2)O1 | 135% (active)
12 | CC(Oc1ccc(-c2ccccc2)c(F)c1)c1ccn(S(=O)(=O)c2cccc3ccccc23)n1 (stereo unspecified) | 0.53%
13 | Brc1c(CSc2nncc3ccccc23)nc2ccccn12 | 48.9% (active)
14 | Cc1cccc(N(C)C(=O)c2cc3c(=O)[nH]c4ccc(C)cc4c3s2)c1 | 39%
15 | Cc1ccc(S(=O)(=O)N(C)C)cc1NC(=O)CN1c2cccc3cccc(c23)S1(=O)=O | 5.14%
16 | COc1ccc(NC(=O)C(CC(C)C)NC(=O)C2CCC(C)CC2)cc1 (stereo unspecified) | 1.21%
17 | CCCn1c(C(O)c2ccc(OCC)cc2)nc2ccccc21 (stereo unspecified) | 0.65%
18 | COc1cc(C#Cc2ccc3cc(CCCO)oc(=O)c3c2)cc(OC)c1 | 1.38%
19 | CCOC(=O)N1CCN(C(=O)CSc2nc(C)nc3c2c(=O)n(C)c(=O)n3C)CC1 | -2.19%
20 | Fc1ccccc1OCCSc1nc2ccccc2o1 | -9.22%
21 | CN1CCc2ccccc2C1Cc1ccccc1NC(=O)c1sc2ccccc2c1Cl (stereo unspecified) | 11.4%

Row | SMILES | activation
22 | C=CCCC(=O)Nc1nc(C)c(-c2csc(Nc3ccc(Cl)cc3)n2)s1 | 56.6% (active)
23 | CCc1ccc(CNC(=O)CCc2nc(-c3cccs3)no2)cc1 | 4.73%
24 | Cc1csc(=O)n1CC(=O)Nc1ccc(S(C)(=O)=O)cc1 | -1.77%
25 | COc1ccc(Cl)cc1-n1c(=S)sc2c(=O)n(-c3ccc(F)cc3)c(SCC(=O)O)nc21 | 3.11%
26 | Brc1ccccc1C1N=C(c2ccccc2)NO1 (stereo unspecified) | 50.1% (active)
27 | CC(NS(=O)(=O)c1ccccc1)c1n[nH]c(=S)n1-c1ccccc1 (stereo unspecified) | 2.32%
28 | CCOCCn1c(-c2ccccc2)nc2ccccc21 | -0.77%
29 | CCOc1cc(/C=N/O)ccc1OCc1ccccc1F | 50.4% (active)
30 | O=C(Nc1cccn(Cc2ccccc2Cl)c1=O)NC1CCCCC1 | -0.61%
31 | CSCCC(NC(=O)COc1ccccc1)C(=O)N(C)CC(=O)Nc1ccc(C)cc1 (stereo unspecified) | 1.75%
32 | CN1C(=O)/C(=N/OC(=O)c2ccccc2Br)c2ccccc21 | -2.06%
33 | O=C(N/N=C/c1c(Cl)[nH]c2ccccc12)c1sc2ccccc2c1Cl | 74.3% (active)
34 | C/C(=N\NC(=O)C(N)=O)c1ccc2c(c1)OCCO2 | 3.27%
35 | COc1ccccc1NC(=O)C1=C(C)Nc2ncnn2C1c1ccc(C)o1 (stereo unspecified) | 13.1%
36 | O=C(COC(=O)c1ccc([N+](=O)[O-])cc1Cl)NC(=O)c1ccccc1 | 0.29%
37 | COCCSc1nnc(NC(=O)c2cc(OC)c(OC)cc2[N+](=O)[O-])s1 | 1.43%
38 | N#Cc1nc(-c2cccc3ccccc23)oc1N | -2.82%
39 | COc1ccc(-c2nn(-c3ccccc3)cc2/C=N/Nc2ccccn2)cc1OC | 30.3%
40 | Cc1ccc(C(=O)NCC(=O)OCC(=O)NC2CCCCCCC2)cc1 | 0.7%
41 | O=C1c2ccccc2C2=Nc3ccccc3SC(c3ccccc3F)C12 (stereo unspecified) | 74.3% (active)
42 | COc1ccccc1-c1sc2ccccc2c1-c1ccc(C(C)=O)cc1 | 42.1%

Row | SMILES | activation
43 | COc1ccc(Cl)cc1NC(=O)CN(C)C(=O)CCCc1c[nH]c2ccccc12 | 51.8% (active)
44 | CCCc1c(C(=O)O)cnn1-c1ccc(Cl)cc1 | -2.51%
45 | Cn1nc(-c2ccccc2)c2cc([N+](=O)[O-])ccc21 | 67.7% (active)
46 | C[C@H]1CN([C@@H](C)CO)C(=O)Cc2cc(NC(=O)Cc3ccccc3)ccc2O[C@H]1CN(C)S(=O)(=O)c1cccs1 | -0.6%
47 | O=C(COC(=O)c1ccc([N+](=O)[O-])o1)NC12CC3CC(CC(C3)C1)C2 | 0.67%
48 | O=C(Nc1cccc2cccnc12)c1cccc(N2C(=O)CCC2=O)c1 | -2.04%
49 | CCOC(=O)c1nc(C)n(-c2ccc(Cl)cc2Cl)n1 | 2.68%
50 | COc1cc(/C=C/C(=O)Nc2ccc(OC)c(S(=O)(=O)N3CCOCC3)c2)ccc1OCC#N | -0.9%
51 | C/C(=N\NC(=O)c1cccc([N+](=O)[O-])c1)c1cccnc1 | 43%
52 | O=C(c1ccc(F)cc1)N1CCC(n2nnc3ccccc32)CC1 | -1.01%
53 | COCCCNC(=S)N1CCCC(c2nc3cc(C)c(C)cc3[nH]2)C1 (stereo unspecified) | 12.7%
54 | c1ccc(-c2csc(N3CCc4ccccc4C3)n2)cc1 | 14.7%
55 | CCCN1C(=O)C(NC(C)=O)c2cc(OC)ccc21 (stereo unspecified) | 0.18%
56 | FC(F)(F)c1ccc2c3n(nc2c1)CCN=C3c1ccc(Cl)cc1 | 73.6% (active)
57 | O=C(NCc1ccc2c(c1)OCO2)c1cc([N+](=O)[O-])ccc1N1CCOCC1 | -0.76%
58 | COc1cccc(NC(=O)NCCN2CCCCC2)c1 | 2.06%
59 | COc1ccc(CCNc2nc(C)cc(C)n2)cc1OC | 4.65%
60 | CCCN(C(=O)CSc1nnc(N)s1)c1c(N)n(Cc2ccccc2)c(=O)[nH]c1=O | 0.7%
61 | COc1ccc(Nc2cc(Sc3ccc(OC)cc3)ncn2)cc1 | 54% (active)
